Source: PubChem BioAssay (Tox21)
Inconclusive results are not listed. Active and inactive are the calls of the source. Unless noted, the call rests on the fitted dose curve; in most records, active means well fitted curve in the direction sought with a large enough effect in the repeat runs; inconclusive means weak or mixed curves; inactive means no such curve, though single readings can be large; an effect the other way counts as inactive or inconclusive.

Columns and labels:
[1] = qHTS assay to identify small molecule agonists of the vitamin D receptor (VDR) signaling pathway - cell viability counter screen (AID 743224); further: nearly all actives have a fitted effect of over 50% in size
How it was run: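 VDR-bla cells, 4 h after plating, exposed to compounds for 16 h at 37C; viability then read in the same wells as CellTiter-Glo luminescence after 30 min at room temperature, following the bla FRET read.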

[2] = qHTS assay to identify small molecule antagonists of the vitamin D receptor (VDR) signaling pathway - cell viability counter screen (AID 743225); further: nearly all actives have a fitted effect of over 50% in size
How it was run: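 HEK293T VDR-bla; cpd + 1a,25-(OH)2D3 3 nM final, 16 h 37C/5% CO2; B/G FRET substrate 2 h RT; then CellTiter-Glo 30 min RT, luminescence.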

[3] = qHTS assay to identify small molecule agonists of the NFkB signaling pathway (AID 1159509; active means well fitted curve in the direction sought with a large enough effect in the signal ratio in the repeat runs, not every such curve was filed as active; the % refers to the signal ratio)
How it was run: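 ME-180 NFkB-bla, 2,000 cells/well, overnight plating; cpd pinned in DMSO, 5 h 37 C; B/G FRET substrate 1.5 h RT; ex 405, em 460/530 nm.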

[4] = qHTS assay to identify small molecule agonists of the NFkB signaling pathway - cell viability counter screen (AID 1159515; calls by dose curve; further: nearly all actives have a fitted effect of over 55% in size)
How it was run: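 NFkB-bla ME-180 cells, 2,000/well, plated overnight at 37 C; compound added for 5 hr at 37 C. Viability read in the same wells as the bla reporter, by CellTiter-Glo luminescence after 30 min at room temperature.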

[5] = qHTS assay to identify small molecule agonists of the endoplasmic reticulum stress response signaling pathway (AID 1159516; active means well fitted activation curve with a large enough effect in the signal ratio in the repeat runs, not every such curve was filed as active; the % refers to the signal ratio)
How it was run: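 CellSensor ESRE-bla HeLa cells, 1,500 per well, plated overnight, then exposed to compounds for 5 hr at 37 C. Beta-lactamase reporter read with LiveBLAzer B/G FRET substrate after 2 hr at room temperature, 405 nm excitation, 460 and 530 nm emission.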

[6] = qHTS assay to identify small molecule agonists of the endoplasmic reticulum stress response signaling pathway - cell viability counter screen (AID 1159517; calls by dose curve;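 further: HeLa cells carrying an ER stress response element beta-lactamase reporter; nearly all actives have a fitted effect of over 50% in size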)
How it was run: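 HeLa cells carrying an ESRE-driven beta-lactamase reporter receive compound for 5 hr at 37 C. Cell viability is then gauged with CellTiter-Glo by luminescence, 30 min at room temperature.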

[7] = qHTS assay to identify small molecule antagonists of the retinoid-related orphan receptor gamma (ROR-gamma) signaling pathway - cell viability counter screen (AID 1159520); further: nearly all actives have a fitted effect of over 50% in size
How it was run: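 Cytotoxicity was read from cellular ATP (CellTiter-Glo luminescence) after 16 hr at 37 C with 1 uM doxycycline induction. The inducer was added 2 hr after compound transfer to Tet-on ROR gamma CHO cells.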

[8] = target: Nuclear receptor ROR-gamma (Homo sapiens) (UniProt P51449); assay: qHTS assay to identify small molecule antagonists of the retinoid-related orphan receptor gamma (ROR-gamma) signaling pathway (AID 1159521)
How it was run: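 Cells were plated, rested 4 h at 37 C, exposed to compounds for 2 h, then given 1 uM final doxycycline hyclate to induce RORγ expression. After 16 h, ONE-Glo luminescence from the ROR response element reporter was measured.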

[9] = qHTS assay to identify small molecule agonists of the AP-1 signaling pathway - cell viability counter screen (AID 1159525; calls by dose curve; further: nearly all actives have a fitted effect of over 55% in size)
How it was run: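 Luminescent ATP readout (Cell Titer Glo, 30 min RT), normalised to DMSO and tetra n-octyl ammonium bromide controls. Cells were ME-180 AP-1-bla in 0.5% dialyzed FBS Opti-MEM, with a 5 h, 37 °C compound exposure.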

[10] = qHTS assay to identify small molecule agonists of the AP-1 signaling pathway (AID 1159526; calls by dose curve)
[11] = target: Retinoic acid receptor RXR-alpha (Homo sapiens) (UniProt P19793); assay: qHTS assay to identify small molecule agonists of the RXR signaling pathway (AID 1159527; calls by dose curve; further: nearly all actives have a fitted effect of over 35% in size)
Sequence of Retinoic acid receptor RXR-alpha (Homo sapiens) (P19793 whole entry, looked up): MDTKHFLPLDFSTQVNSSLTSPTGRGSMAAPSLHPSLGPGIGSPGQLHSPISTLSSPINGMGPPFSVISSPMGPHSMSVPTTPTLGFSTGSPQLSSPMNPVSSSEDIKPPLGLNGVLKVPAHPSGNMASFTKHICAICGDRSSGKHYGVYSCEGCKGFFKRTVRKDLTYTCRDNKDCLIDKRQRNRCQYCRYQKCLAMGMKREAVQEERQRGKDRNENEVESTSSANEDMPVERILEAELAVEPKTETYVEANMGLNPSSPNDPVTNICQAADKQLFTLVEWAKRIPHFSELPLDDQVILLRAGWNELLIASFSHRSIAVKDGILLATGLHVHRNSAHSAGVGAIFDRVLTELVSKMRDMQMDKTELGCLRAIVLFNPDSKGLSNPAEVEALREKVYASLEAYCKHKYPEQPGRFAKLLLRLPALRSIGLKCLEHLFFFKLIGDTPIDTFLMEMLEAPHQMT
How it was run: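 Cells plated at 2,000/well, rested 5 hr at 37 C, pin-dosed with DMSO compound solutions, incubated 16 hr, then loaded with B/G FRET substrate for 2 hr at RT before dual-emission fluorescence reading.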

[12] = qHTS assay to identify small molecule agonists of the RXR signaling pathway - cell viability counter screen (AID 1159529)
How it was run: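 Steps: seed RXR-alpha-UAS-bla HEK 293T cells in assay medium containing 2% charcoal-stripped FBS; incubate 5 hr; add compounds in DMSO; incubate 16 hr at 37 C; after the bla read, add CellTiter-Glo and read luminescence at 30 min.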

[13] = qHTS assay to identify small molecule antagonists of the retinoic acid receptor (RAR) signaling pathway (AID 1159552; further: nearly all actives have a fitted effect of over 50% in size)
How it was run: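 Retinol at 1 uM final stimulated RARE-luciferase expression in C3RL4 cells exposed to test compounds for 6 hr at 37 C. Reduced luminescence, read 30 min after detection reagent, indicated pathway antagonism.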

[14] = qHTS assay to identify small molecule agonists of the retinoic acid receptor (RAR) signaling pathway (AID 1159553); conditions: C3RL4 RARE luciferase reporter, agonist, 6 h; activation: at 73.3 µM (top of the series)
How it was run: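 C3RL4 RARE-luciferase cells were seeded at 1,000/well and grown overnight at 37 C, then exposed to compounds for 6 hr at 37 C, 5% CO2. Luciferase reagent was added and luminescence was read after 30 min at room temperature.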

[15] = qHTS assay to identify small molecule antagonists of the estrogen related receptor (ERR) signaling pathway from Tox21 library - cell viability counter screen (AID 1224834); further: nearly all actives have a fitted effect of over 30% in size
How it was run: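 ERR reporter cells, 2,000 per well, rested 6 h, then exposed to compound in DMSO for 17.5 hours at 37 C. Viability read as fluorescence after 30 min with CellTiter-Fluor.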

[16] = target: Luciferin 4-monooxygenase (Photinus pyralis) (UniProt P08659); assay: qHTS assay to identify small molecule inhibitors of firefly luciferase (AID 1224835); further: nearly all actives have a fitted effect of over 25% in size
Sequence of Luciferin 4-monooxygenase (Photinus pyralis) (P08659 whole entry, looked up): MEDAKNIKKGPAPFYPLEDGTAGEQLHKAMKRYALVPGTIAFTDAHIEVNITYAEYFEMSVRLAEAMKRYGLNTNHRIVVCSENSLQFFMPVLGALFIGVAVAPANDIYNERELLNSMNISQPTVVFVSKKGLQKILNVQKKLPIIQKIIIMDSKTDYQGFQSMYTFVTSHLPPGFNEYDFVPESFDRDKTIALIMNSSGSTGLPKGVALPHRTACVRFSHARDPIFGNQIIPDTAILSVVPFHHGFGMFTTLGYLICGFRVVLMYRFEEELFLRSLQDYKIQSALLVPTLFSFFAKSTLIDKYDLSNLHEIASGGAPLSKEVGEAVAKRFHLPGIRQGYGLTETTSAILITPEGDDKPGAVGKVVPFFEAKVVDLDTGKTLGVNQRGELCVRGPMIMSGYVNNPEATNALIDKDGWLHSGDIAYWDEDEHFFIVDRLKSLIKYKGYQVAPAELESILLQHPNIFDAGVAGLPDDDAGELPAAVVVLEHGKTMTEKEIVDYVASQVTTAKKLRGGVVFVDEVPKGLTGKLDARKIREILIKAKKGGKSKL
How it was run: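 Inhibition of purified Photinus luciferase is measured by luminescence. Substrate levels (D-luciferin, ATP) sit at their KM values. Each compound is tested in a concentration series.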

[17] = qHTS assay to identify small molecule antagonists of the constitutive androstane receptor (CAR) signaling pathway - cell viability counter screen (AID 1224837); further: nearly all actives have a fitted effect of over 45% in size
How it was run: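 HepG2 cells stably carrying hCAR and CYP2B6-2.2kb reporter, stimulated with 50 nM CITCO and compounds at 15 concentrations for 23 h at 37 C. Viability measured by CellTiter-Fluor fluorescence.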

[18] = qHTS assay to identify small molecule antagonists of the retinoid acid receptor (RAR) signaling pathway - cell viability counter screen (AID 1159551); further: nearly all actives have a fitted effect of over 35% in size
How it was run: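 C3RL4 RARE-luciferase cells, 1,000/well, incubated overnight, then dosed with compound plus 1 uM retinol (final). After 6 hr at 37 C, viability read by CellTiter-Glo ATP luminescence following 30 min at room temperature.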

[19] = qHTS assay to identify small molecule agonists of the constitutive androstane receptor (CAR) signaling pathway - cell viability counter screen (AID 1224836); further: nearly all actives have a fitted effect of over 45% in size
How it was run: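 Cells were seeded and incubated 4 hrs. Compounds were added across 15 concentrations together with PK11195 at 0.75 uM final. Plates were incubated 23 hrs at 37 C. CellTiter-Fluor was added and fluorescence measured.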

[20] = target: Nuclear receptor subfamily 1 group I member 3 (Homo sapiens) (UniProt Q14994); assay: qHTS assay to identify small molecule antagonists of the constitutive androstane receptor (CAR) signaling pathway (AID 1224838); further: nearly all actives have a fitted effect of over 40% in size
Sequence of Nuclear receptor subfamily 1 group I member 3 (Homo sapiens) (Q14994 whole entry, looked up): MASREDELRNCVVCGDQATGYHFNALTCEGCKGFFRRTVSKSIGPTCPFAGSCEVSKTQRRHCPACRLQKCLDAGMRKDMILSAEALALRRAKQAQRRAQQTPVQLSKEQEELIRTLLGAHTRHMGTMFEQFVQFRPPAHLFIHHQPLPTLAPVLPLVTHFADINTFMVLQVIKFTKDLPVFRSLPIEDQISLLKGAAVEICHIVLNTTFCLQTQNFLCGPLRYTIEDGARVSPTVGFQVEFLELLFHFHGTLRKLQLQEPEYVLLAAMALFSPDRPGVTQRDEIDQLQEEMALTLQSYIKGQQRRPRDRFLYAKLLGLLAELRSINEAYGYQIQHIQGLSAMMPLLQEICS
How it was run: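 HepG2 cells stably carrying hCAR and a CYP2B6-2.2kb luciferase reporter, seeded 4 hrs before compound (15 concentrations). Stimulated with 50 nM CITCO for 24 hr at 37 C. ONE-Glo luminescence read after 30 min at room temperature.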

Measured: Potency

CCCC(C)CC (configuration not stated)
not listed: [18] | [19] | [20]
inactive: all other assays above

C=CCOC(=O)c1ccc(C(=O)OCC=C)c(C(=O)OCC=C)c1
not listed: [11] | [16]
inactive: all other assays above

C=C(C)C(=O)OCCCCCCOC(=O)C(=C)C
not listed: [2] | [11] | [17] | [20]
inactive: all other assays above

CCN(Cc1cccc(S(=O)(=O)O)c1)c1ccccc1
not listed: [2] | [16] | [17] | [18]
inactive: all other assays above

CCCCCCCC[Si](OCC)(OCC)OCC
not listed: [2] | [18] | [20]
inactive: all other assays above

CN=C(NC#N)NCCSCc1csc(N=C(N)N)n1
not listed: [2] | [13] | [15] | [20]
inactive: all other assays above

O=C1OC(=O)c2ccccc21
not listed: [2] | [18] | [19] | [20]
inactive: all other assays above

CC(C)(CO)[C@@H](O)C(=O)NCCCO
not listed: [13] | [16] | [19] | [20]
inactive: all other assays above
